Reference: PubChem BioAssay (NCI)
Several values for one entry are separate records, joined by “and”; a condition that tells them apart may be missing. Identical values can stand only once. This is part of a sample that, as a whole, favours compounds with a hit. Of some 79,000 tested, about 15% had one in any assay. Unmarked numbers belong to inactive results. Activity calls are given as the source filed them. Rule as the data show it: active = growth inhibition above about 70%; inactive = the rest.

Experiment: NCI Yeast Anticancer Drug Screen. Data for the cln2 rad14 strain (AID 165);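 also: 0% = growth equal to vehicle treated cultures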
Conditions: S. cerevisiae cln2 rad14 strain, stronger effect = higher value; at 50.0 µM unless noted
Procedure: Growth inhibition of yeast strains with defined genetic alterations is measured as a screen for potential anti-cancer activity. Selected strains with alterations in DNA damage repair or cell cycle control were exposed to compounds and growth inhibition was measured relative to vehicle treated controls. The strain used in this assay is cln2 rad14

Structure (SMILES) | growth inhibition
O=[N+]([O-])c1ccc[nH]1 | 15.3%
CSCCC(Nc1ccc([N+](=O)[O-])cc1[N+](=O)[O-])C(=O)O (stereo not given) | 18.1%
CCC1=CCN(c2ccccn2)OC1c1ccc(OC)cc1 (stereo not given) | 22.3%
CC(C)(C(N)C(=O)O)C(N)C(=O)O (stereo not given) | -11.9%
O=C1C(N2CCCCC2)=C(c2ccccc2)c2ccccc21 | -28.9%
Cn1c(=O)[nH]c2ccc(Cl)cc2c1=O | -67.8%
CCOC(=O)c1c(C(=O)OCC)c2cccn2c2c1cnn2-c1ccccc1 | 5.55%
CN1N=C(c2ccncc2)OC1c1cccc(C(F)(F)F)c1 (stereo not given) | -3.6%
O=C(Cc1ccccc1)N/N=C(/c1nc2ccc([N+](=O)[O-])cc2[nH]c1=O)C(O)c1ccccc1Cl (stereo not given) | 2.2%
Cc1cc([N+](=O)[O-])ccc1NC(=O)n1nnc2cc(Cl)ccc21 | 1.1%
Cc1[nH]c(=O)[nH]c(=O)c1CCO | -29.4%
NC(N)=NC(N)=Nc1cc(Cl)c(Cl)cc1Cl | 98.8% (active)
Nc1c(F)c(F)c(N=Nc2ccccc2)c(F)c1F | 7.05%
SCCNCc1ccccc1 | 9.85%
CC(C)COC(c1ccc2c(c1)OCO2)C(C)Br (stereo not given) | 0.3%
COc1ccc(-c2nc(N)c3ncn(C4OC(CO)C(O)C4O)c3n2)cc1 (stereo not given) | -12.2%
O/N=C1\c2ccccc2-c2cccc(Br)c21 | -40.6%
N#Cc1c(N2CCCC2)nsc1Nc1ccc(F)cc1 | -16%
c1ccc2[nH]c(CSc3nc4ccccc4s3)nc2c1 | 33.6%
CCCCC(CC)CCC(C)O (stereo not given) | -40.4%

Structure (SMILES) | growth inhibition
CN(C)CC1CCCCCC(CN(C)C)C1=O (stereo not given) | 0.45% and -28.4%
CN(c1ccccc1)c1c(Cl)c(=O)oc2c1ccc1nc(-c3ccccc3)sc12 | 43.5%
CC1CC(Nc2ccc(Br)cc2)N(C(=O)c2ccc(Br)cc2)O1 (stereo not given) | 5.65%
CCC(C)C(NC(=O)Cc1ccccc1)C(=O)O (stereo not given) | -23.2%
Cc1ccc(S(=O)(=O)CCN2CCN(C)CC2)cc1 | -26%
NC(=O)C(=Cn1c(=S)[nH]c2ccc([N+](=O)[O-])cc21)C(N)=O | 11.7%
CCCCCCCCCCCCCCCC(=O)c1ccccc1 | 52.6%
COc1ccc(N2C(=O)c3c(c4[nH]c5ccc(OC)cc5c4c4ccc(C(C)(C)C)cc34)C2=O)cc1 | 7.2%
COC(=O)[C@H](Cc1c[nH]c2ccccc12)NC(=O)OCC1OC(n2cc(C)c(=O)[nH]c2=O)CC1N=[N+]=[N-] (stereo not given in full) | 9.3%
CN(C)c1ccc(N=C(C#N)C(=O)c2ccccc2)cc1 | -21.6%
c1ccc2c(c1)C(=NCCCN1CCCCCCC1)c1cccn1-2 | -2.7%
Brc1ccc2c(ccc3c2nnc2ncnn23)c1 | 10.7%
Cc1ccc(NCC2CC/C(=C\c3ccc(Cl)cc3)C2=O)cc1 (stereo not given) | -50.5%
CC(=O)C[n+]1ccccc1 | 3.75%
O=C(Nc1ccc(F)cc1)N1CCOCC1 | 9.6%
CCCCNC(=S)NNC(=O)c1ccncc1 | 5.5%
O=C1NC(=O)C(Cc2ccccc2)(c2cccnc2)N1 (stereo not given) | -36.1%
Cc1c(Cl)cccc1NC(=O)C(=O)c1c(O)c2ccc(O)cc2oc1=O | 3.45%
COc1ccc2c(c1)c(COC(C)=O)c(C)c[n+]2[O-] | 16.6%
O=C(Nc1ccccc1)Nc1ccc2c(c1)oc1ccccc12 | 28%
